Shiga toxin inh: inhibitors of Shiga toxin in Vero cells. AID 2315. hit rate 9.2% among 290,000. inhibition, % at 38.7 µM. Vero cells, Shiga toxin protein synthesis inhibition reporter; in the data active means inhibition mostly above about 28%, no sharp cut-off; inactive means mostly below about 43%; further: 0% is about no effect
Pf growth 48h: inhibits P. falciparum growth in the first generation, 48 h; P. falciparum luciferase growth in erythrocytes, 48 h; Potency, µM (top dose mostly 28.7 µM), without a hit: at the top dose activity change, negative = inhibition, usual class: inhibitors; hit rate 5.9% among 310,000; AID 504832; further: potency means the concentration at half of the fitted maximal effect; on the % scale 0 is the no-effect control and ±100 the full control effect
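Growth was read as firefly luciferase luminescence after a 48 h, 37 C, 5% CO2 exposure of compounds to reporter-bearing P. falciparum cultures (0.1% parasitemia, 2% hematocrit final) in Albumax-supplemented RPMI 1640.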
HCV inh: blocks hepatitis C virus; Huh7.5.1 HCVcc-Cre infection, luciferase reporter, 44 h; Potency, µM (top dose mostly 41.8 µM), without a hit: at the highest dose activity change, negative = inhibition, hits mostly inhibitors; hit rate 3.4% among 340,000; further: potency means the concentration at half of the fitted maximal effect; on the % scale 0 is the no-effect control and ±100 the full control effect
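Infectious HCVcc-Cre (~0.5 moi) was added to cells just after compound, with cells seeded 4 h earlier at 1,000 per well. Luciferase activity after 44 h culture reported infection; substrate was incubated 15 min at room temperature before reading.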
Cycloheximide cs: affects cycloheximide protein synthesis inhibition readout, counter-screen | cell reporter, cycloheximide protein synthesis inhibition counterscreen | AID 2314 | max response, % | hit rate 12% among 300,000; in the data active means max response mostly above about 13%, no sharp cut-off; inactive means mostly below about 14%; further: read at 38.3 µM for the half of the compounds with a filed dose; 0% is about no effect
Pf growth 96h: inhibits malaria parasite growth, 96 h | P. falciparum luciferase reporter growth, 96 h | Potency, µM (top dose mostly 28.7 µM), without a hit: at the highest dose activity change, negative = inhibition, hits mostly inhibitors | hit rate 6.9% among 320,000 | AID 504834; further: potency means the concentration at half of the fitted maximal effect; on the % scale 0 is the no-effect control and ±100 the full control effect
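P. falciparum expressing integrated firefly luciferase grown in erythrocytes (2% hematocrit, 0.05% parasitemia final) with compounds for 96 hours at 37 C, 5% CO2. Growth inhibition read as loss of luminescence after adding luciferase detection reagent.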
HCMV inh: inhibitors of human cytomegalovirus; HFF cells, HCMV-luciferase reporter, 72 h; stronger effect = lower value; activity change, negative = inhibition, % at 57.5 µM; hit rate 4.5% among 410,000; AID 1259415; in the data active means activity change below about -60%; inconclusive means no clear call, values can overlap the other calls; inactive means above about -39%; further: on the % scale 0 is the no-effect control and ±100 the full control effect
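Luciferase read-out from HCMV-luciferase-infected HFFs (MOI 1 PFU/cell) 72 h post infection at 37C; compounds added after 16 h cell attachment; activity normalized between buffer-only basal and Salinomycin (10uM) inhibitor controls.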
Active calls of the source: *; ? = inconclusive; . = no result given. Shown are actives, neighbours in structure and some others; about 21% of the full set was active somewhere. Unless noted, the call rests on the fitted dose curve; in most records, active means well fitted inhibition curve with a large enough effect; inconclusive means small, poorly fitted or top-dose-only effect, or another doubt; inactive means no such curve, though single readings can be large or run the other way.

SMILES	Shiga toxin inh	Pf growth 48h	HCV inh	Cycloheximide cs	Pf growth 96h	HCMV inh
CCOC(=O)c1cnc(SCc2nc(N)nc(Nc3ccccc3)n2)nc1N	-13	-8%	?	-1	17%	-82*
O=C1COc2ccc(C(=O)COC(=O)/C=C/c3ccc(Br)o3)cc2N1	.	6%	?	.	20%	-18
O=C(/C=C/Nc1ccc(F)cc1F)c1ccc(Br)cc1	.	.	17%	.	.	146
COc1ccc(S(=O)(=O)n2nc(-c3cc(OC)c(OC)c(OC)c3)cc2N)cc1OC	2	?	?	0	?	106
COc1ccc(S(=O)(=O)N2CCCCCC2)cc1C(=O)N1CCN(C(C)=O)CC1	.	.	.	.	.	25
CCCN(CCC)Cc1c(C(=O)N/N=C/CCc2ccccc2)nnn1-c1nonc1N	21	-2%	1%	-2	9.3µM*	-18
Cc1ccc(CNC(=O)C(CC(C)C)N2Cc3ccccc3C2=O)cc1 (centres undefined)	.	.	.	.	.	-7
O=C(NCCN1CCOCC1)c1cc2ccccc2oc1=O	35*	45%	3.2µM*	13	?	-20
Cn1nnnc1SCC(=O)Nc1ncc(C(F)(F)F)cc1Cl	.	.	-2%	.	.	18
CCc1cc2cc(C)cc(C)c2nc1SCC(=O)N1CCN(C(=O)c2ccco2)CC1	-13	-24%	?	1	8.3µM*	-1
CCC(C(=O)Nc1cc(C)ccc1OC)n1nnc(C(=O)OC)c1C(=O)OC (centres undefined)	.	.	.	.	.	7
COCCCNC(=O)C1CCN(S(=O)(=O)c2ccc3nc4c(c(C(=O)O)c3c2)CCCCC4)CC1	17	19%	10%	1	-20%	-37
CC(=O)Nc1ccccc1OCC(O)CS(=O)(=O)c1ccc(C(F)(F)F)cn1 (centres undefined)	24	5%	-16%	-1	15%	-32
N#Cc1ccsc1NC(=O)COC(=O)c1ccc(NC(N)=O)cc1	92*	116%	6%	41*	6%	128
O=C(NCc1ccc(F)cc1)c1ccc(Nc2nc3ccccc3n3nnnc23)cc1	.	.	.	.	.	-34
COc1ccc(N2CCN(C(=O)c3ccc(N(C)S(=O)(=O)c4ccc(C)cc4)cc3)CC2)cc1	-8	0%	?	6	-16%	?
C[C@H](NC(=O)[C@H]1N2C(=O)c3ccccc3C2SC1(C)C)C(=O)N1CCC[C@H]1CO (some centres undefined)	7	?	10%	-1	-16%	-13
COc1cc(/C=C2/C(=N)N3C(SC)=NSC3=NC2=O)ccc1OC(=O)c1ccco1	84	13%	18%	29*	?	4
Cc1ccc(-c2nc3ccc(Cl)cc3n2OC(=O)N(C)C)cc1	124*	?	-14%	36	.	-3
CCN(C(=O)CN(C)Cc1c(F)cccc1Cl)c1c(N)n(Cc2ccccc2)c(=O)[nH]c1=O	-14	-10%	30%	-9	?	-65*
CCC(=O)N1c2ccc(S(=O)(=O)N3CCOCC3)cc2CC1C (centres undefined)	-14	12%	10%	0	?	6
O=C(O)/C=C/C(=O)c1ccc(O)cc1	27	?	11%	1	0.93µM*	-26
O=c1c(Cl)c(N2CCCCC2)cnn1-c1nc2ccccc2[nH]1	17	0%	-6%	20*	241%	-61*
O=C(COc1cc2oc(=O)c3c(c2cc1Cl)CCC3)NCCCN1CCCC1=O	-2	?	-12%	-2	13µM*	-30
Cc1ccccc1NC(=O)c1c(NC(=O)C(F)(F)F)sc2c1CCCCC2	.	.	.	.	.	-102*
C=CCn1c(SCC(=O)Nc2ccccc2OC)nnc1-c1ccccn1	-4	-10%	7.9µM*	-2	?	18
O=C(CCC(=O)N(CC(=O)NC1CCCC1)Cc1ccc(F)cc1)Nc1nccs1	-8	-10%	-14%	-7	3%	4

Screening data (PubChem)
